Screening data (PubChem BioAssay)
Chronic BCR inh: chronic active BCR signaling inhibition. Potency, µM (titrated, usually from 46.1 µM), usual class: inhibitors. ABC-DLBCL IkBa-CBG/CBR reporter, luminescence ratio, 4 h. actives 0.05% (n = 340,000). AID 493014; active = well fitted inhibition curve with a large enough effect in the signal ratio, with a control signal flat, not every such curve was filed as active; inconclusive = small, poorly fitted or top-dose-only effect, or effect the other way, or a change in a side signal; the % refers to the signal ratio
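Concentration-response series (up to 46 uM) were applied to TMD8 dual-reporter cells for 4 h at 37C with doxycycline. Green/red ratio, after filter-overlap correction, defined %Activity; red signal alone was normalised to basal cells and zero luminescence.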
Tb PFK inh-1: blocks T. brucei phosphofructokinase | actives 0.17% (n = 330,000) | Potency, µM (highest dose often 57.5 µM), actives largely listed as inhibitors | O15648 | T. brucei PFK, ADP-Glo luminescence | AID 485367; note: nearly all actives have a fitted effect of over 60% in size
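ADP-Glo luminescence quantified ADP after 45 min at room temperature, with 1.25 nM T. brucei PFK, 0.1 mM ATP and 0.5 mM fructose-6-phosphate in pH 8.0 TEA buffer. qHTS titrations up to 57 µM; curves classified by quality.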
ERG-DNA inh: blocks human ERG Ets domain binding to DNA | P11308 | fluorescence polarization, His-ERG Ets domain / labelled DNA | Potency, µM (top dose mostly 76.9 µM), hits mostly inhibitors | actives 0.028% (n = 370,000); active = well fitted inhibition curve with a large enough effect in the polarisation, with a control signal flat; inconclusive = small, poorly fitted or top-dose-only effect, or effect the other way, or a change in a side signal; inactive = no such curve, though single readings can be large or run the other way; the % refers to the polarisation;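 note: polarization taken with two DNA probes labelled with fluorescein and Texas red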
Target sequence (P11308 whole entry, looked up, the tested form may be a part): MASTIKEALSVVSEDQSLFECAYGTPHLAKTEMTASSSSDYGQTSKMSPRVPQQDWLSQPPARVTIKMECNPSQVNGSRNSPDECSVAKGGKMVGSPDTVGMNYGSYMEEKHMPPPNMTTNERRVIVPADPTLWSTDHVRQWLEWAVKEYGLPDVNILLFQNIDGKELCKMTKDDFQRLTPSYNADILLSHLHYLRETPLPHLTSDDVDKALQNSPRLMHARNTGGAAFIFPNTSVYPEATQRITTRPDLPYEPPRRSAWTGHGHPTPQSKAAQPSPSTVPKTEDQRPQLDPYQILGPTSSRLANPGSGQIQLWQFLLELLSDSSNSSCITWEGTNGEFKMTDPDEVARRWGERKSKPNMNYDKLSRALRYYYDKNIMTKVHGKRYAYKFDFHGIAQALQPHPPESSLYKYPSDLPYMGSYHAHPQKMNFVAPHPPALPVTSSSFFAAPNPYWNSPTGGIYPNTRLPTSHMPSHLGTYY
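His-tagged ERG Ets domain (1 uM in the protein solution; 300mM KCl, 50mM Tris-HCl, 1mM EDTA, 1mM DTT, pH 7.5) received compound, then a probe mix of 5 nM fluorescein-DNA and 100nM Texas-615-DNA. Fluorescence polarization was read for both dyes.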
Pin1 inhibitor: human Pin1 inhibition; actives 0.009% (n = 390,000); Pin1 FP peptide displacement, HiFluor488, 10 min; AID 504891; Potency, µM (doses to about 115 µM), hits mostly inhibitors; active = well fitted inhibition curve with a large enough effect in the polarisation, with a control signal flat, not every such curve was filed as active; inconclusive = small, poorly fitted or top-dose-only effect, or effect the other way, or a change in a side signal; inactive = no such curve, though single readings can be large or run the other way; the % refers to the polarisation
Target sequence (Q13526 whole entry, looked up): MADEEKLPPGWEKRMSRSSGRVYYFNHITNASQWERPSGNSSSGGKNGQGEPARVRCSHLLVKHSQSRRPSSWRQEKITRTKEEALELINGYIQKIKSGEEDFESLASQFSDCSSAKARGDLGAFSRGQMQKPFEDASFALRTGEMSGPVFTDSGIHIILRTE
PGK inhibitor: inhibitors of T. brucei phosphoglycerate kinase; Potency, µM (highest dose often 57.5 µM), hits mostly inhibitors; AID 602233; PGK/GAPDH coupled, Kinase-Glo luminescence, 60 min; actives 0.043% (n = 380,000); note: nearly all actives have a fitted effect of over 60% in size
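Recombinant glycosomal PGK reaction used 1,3-bisphosphoglycerate generated in-well by GAPDH (100nM final) in 100mM TEA pH 7.6, 5mM MgCl2, 0.01% Tween-20. After 60 minutes at room temperature, ATP was read by Kinase-Glo Plus luminescence end-point.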
TbPFK ATP: inhibits T. brucei PFK measured by ATP depletion | actives 47% (n = 1,100) | Potency, µM (series often up to 57.5 µM) | Tb PFK enzyme, ATP depletion, Kinase-Glo Plus luminescence | shares compounds with Tb PFK inh-1; calls by dose curve; note: nearly all actives have a fitted effect of over 60% in size
Tb PFK inh-2: validation of T. brucei phosphofructokinase inhibitors. Potency, µM (highest dose often 57.5 µM), usual class: inhibitors. AID 504637. purified T. brucei PFK, ADP-Glo luminescence, 45 min. actives 41% (n = 1,100). shares compounds with Tb PFK inh-1; note: nearly all actives have a fitted effect of over 60% in size
Numbers stand for hits; i = inactive; ? = inconclusive; nt = no result given; [ ] = dose if it differs, or a comment. Hits are enriched below; roughly 0.25% of the tested compounds scored in any of these assays. Unless noted, calls come from the whole dose curve; as a rule, active = well fitted curve in the direction sought with a large enough effect; inconclusive = small, poorly fitted or top-dose-only effect, or another doubt; inactive = no such curve, though single readings can be large; an effect the other way counts as inactive or inconclusive.

SMILES	Chronic BCR inh	Tb PFK inh-1	ERG-DNA inh	Pin1 inhibitor	PGK inhibitor	TbPFK ATP	Tb PFK inh-2
Oc1ccc(O)c(Cc2nc3ccccc3s2)c1	?	30µM	i	i	i	24µM	?
Cc1nc(SCC(=O)N2CCOCC2)c2c(=O)n(C)c(=O)n(C)c2n1	i	24µM	i	i	i	i	i
O=C(Cc1ccccc1Cl)N/N=C/c1cccnc1	i	i	i	i	i	nt	nt
Cc1c(N=Cc2ccc(O)c(Br)c2)cccc1[N+](=O)[O-]	i	27µM	nt	i	i	?	?
COc1ccc(OC)c(/C=N/NC(=O)CCc2ccc(O)c(O)c2)c1	?	1.7µM	i	i	i	?	i
O=c1c2ccccc2sn1-c1cc(S(=O)(=O)N2CCOCC2)ccc1N1CCOCC1	i	13µM	nt	i	i	?	21µM
O=C(C1CCN(c2nc(-c3ccc(Br)cc3)cs2)CC1)N1CCOCC1	nt	nt	nt	i	nt	nt	nt
COc1ccccc1C(=O)NCC(=O)OCC(=O)Nc1ccc2[nH]c(=O)[nH]c2c1	i	27µM	i	i	i	?	?
COc1ccc(-n2cnc3c(c2=N)C(c2cccc(OC)c2)c2c(ccc4ccccc24)O3)cc1 (stereo unspecified)	nt	nt	nt	i	nt	nt	nt
COc1ccc(OCC(=O)OCC(=O)Nc2ccc3[nH]c(=O)[nH]c3c2)cc1	i	30µM	i	i	i	?	?
COC(=O)Oc1nsnc1N1CCOCC1	i	27µM	nt	?	i	?	?
O=[N+]([O-])c1ncccc1OCc1ccc(Cl)c(Cl)c1	?	?	?	i	i	15µM	17µM
CCN(CC)c1ccc(SS(=O)(=O)O)cc1	i	19µM	i	i	i	11µM	12µM
COc1ccc(N2CCN(C(=O)CSc3nnc(CNc4ccccc4)o3)CC2)cc1	i	?	i	i	i	19µM	30µM
Cc1cc2c(s1)c1cnn(Cc3c(C)cc(F)cc3C)c(=O)c1n2C	nt	nt	nt	i	nt	nt	nt
O=C(NC1CCCCC1)c1cnn2c1NC(=C1CC1)C=C2C(F)F	nt	nt	nt	i	nt	nt	nt
C=C(C)C(=O)Nc1cccc(C2=NOC3(C2)C[C@H](C(N)=O)N(C(=O)COc2ccc(Cl)cc2)C3)c1 (stereo partly specified)	i	?	i	?	?	0.54µM	0.67µM
Clc1ccc(CNCCCSc2ncccn2)cc1Cl	i	15µM	i	i	i	19µM	19µM
O=C(O)c1ccc(NCc2ccncc2)cc1	i	i	i	i	i	nt	nt
Cc1cc(C)c2c(=O)n(CC(=O)Nc3ccc(Br)c(C)c3)sc2n1	i	13µM	i	i	i	2.7µM	3µM
CC(=O)Oc1ccc(CC(C(=O)O)N2C(=O)c3ccccc3C2=O)cc1 (stereo unspecified)	i	?	i	i	32µM	17µM	?
O=C(CSc1nnc(CNc2ccc(F)cc2)o1)N1CCN(C(=O)c2ccco2)CC1	i	?	nt	i	i[11.5 µM]	15µM	24µM
O=[S+]([O-])(/C=C/c1nc(Nc2cc(F)cc(F)c2)c2ncn(CC(F)F)c2n1)c1ccccc1	nt	nt	nt	i	nt	nt	nt
O=[N+]([O-])c1ccc(N=Cc2ccc(Br)c([N+](=O)[O-])c2)cc1	?	?	i	i	i	nt	nt
Cc1c(Cl)cccc1NC(=O)Cn1cccc1	i	i	i	i	i	nt	nt
SMILES	Chronic BCR inh	Tb PFK inh-1	ERG-DNA inh	Pin1 inhibitor	PGK inhibitor	TbPFK ATP	Tb PFK inh-2
Oc1ccccc1OCc1nc2ccccc2s1	?	i	i	i	i	nt	nt
O=S(=O)(c1ccc2c(c1)OCCO2)N1CCN(S(=O)(=O)c2cc(F)c(F)cc2F)CC1	nt	nt	nt	i	nt	nt	nt
C=C(C)C(=O)Nc1cccc(C2=NOC3(C2)C[C@@H](C(N)=O)N(C(=O)C(=C)C)C3)c1 (stereo partly specified)	i	?	i	?	?	2.7µM	1.7µM
CC(C)(C)OC(=O)n1c2ccsc2c2cnn(Cc3ccccc3F)c(=O)c21	nt	nt	nt	i	nt	nt	nt
COc1ccccc1NS(=O)(=O)c1ccc2c(c1)CCC(=O)N2	nt	nt	nt	i	nt	nt	nt
COc1ccc(CCC(=O)OCC(=O)Nc2ccc3[nH]c(=O)[nH]c3c2)cc1	i	?	i	i	i	nt	nt
Cc1c(P(=S)(c2ccccc2)c2ccccc2)[n+]2ccccc2n1Cc1ccccc1	nt	nt	nt	i	nt	nt	nt
O=S(=O)(c1ccc(Cl)c(NC(=S)Nc2ccccc2N2CCOCC2)c1)N1CCOCC1	i	i	i	i	i	nt	nt
Cc1ccc(C(=O)NCc2ccc3c(c2)OCO3)o1	i	i	i	i	i	nt	nt
NC1CCc2cc(O)c(O)cc2C1 (stereo unspecified)	i	6.7µM	i	i	i	2.7µM	2.7µM
N#Cc1ccc(OCC(=O)Nc2cccc(S(=O)(=O)NC3=NCCCCC3)c2)cc1	i	6µM	i	i	i	3.8µM	6µM
S=C(NCCN1CCOCC1)Nc1cccc(Cl)c1	i	i	i	i	i	nt	nt
Cc1ccc(C(=O)CCS(=O)(=O)c2ccc(Br)cc2)cc1	i	i	i	i	i	nt	nt
Cc1nc([N+](=O)[O-])c(Br)n1CC(=O)c1ccc(Cl)cc1	i	i	i	i	i	nt	nt
Cc1cc(C)c2c(N)c(C(=O)NC3CCCC3)sc2n1	?	i	i	i	i	nt	nt
CCc1nnc(NS(=O)(=O)c2ccc(NC(=S)NC(=O)/C=C/c3ccccc3)cc2)s1	?	i	i	?	i	nt	nt
Cc1cc(C)c2c(=O)n(CC(=O)Nc3cccc(Cl)c3C)sc2n1	i	4.8µM	i	i	i	?	6µM
Cc1nc(SCC(=O)N2CCOCC2)c2c(=O)n(C)c(=O)n(CC(C)C)c2n1	i	i	i	i	i	nt	nt
O=C(Nc1cccc2cccnc12)OCc1ccccc1	nt	nt	nt	i	nt	nt	nt
C=CCC(O)[C@H](Cc1cnc2ccccc2c1)[C@H](/C=C/CCCC)c1ccccc1 (stereo partly specified)	nt	nt	nt	i	nt	nt	nt
CCOC(=O)c1[nH]c(C)c(/C(O)=C2\C(=O)C(=O)N(CCN(C)C)C2c2ccncc2)c1C (stereo unspecified)	?	i	i	i	i	nt	nt
COc1ccc(/C=C(\C#N)C(=O)NCC2CCCO2)cc1OC (stereo unspecified)	i	i	i	i	i	nt	nt
Cc1ccc(-c2c[n+](Cc3ccc(Cl)c(Cl)c3)c3n2CCC3)cc1	?	6µM	i	i	i	4.8µM	13µM
Cc1ccc(S(=O)(=O)N(C)C)cc1NC(=O)CN1C(=O)NC2(CCCCCC2)C1=O	i	i	i	i	i	nt	nt
CCOc1ccc(-c2cccc(NS(=O)(=O)c3ccccc3C(F)(F)F)c2)nn1	nt	nt	i	i	i	nt	nt
Fc1ccc(NC(=S)Nc2ccccc2N2CCOCC2)cc1Cl	?	?	i	i	i	i	i
CCn1c(CCNC(=O)c2ccc(C)cc2)nnc1SCc1ccc(Cl)c(Cl)c1	i	i	i	i	i	nt	nt
Cc1cccc(OCCn2c(CCNC(=O)C3CCCCC3)nc3ccccc32)c1	nt	nt	nt	i	nt	nt	nt
COc1ccc(C2/C=C\CN([S+](=O)([O-])c3ccc4ccccc4c3)C(C)C(=O)N2Cc2ccc(F)cc2)cc1 (stereo unspecified)	nt	nt	nt	i	nt	nt	nt
